Assay outcomes as filed in PubChem.
ABHD5 PLIN5 PPI: blocks binding of human ABHD5 to perilipin-5; inhibition, % at 4 µM; Split G. princeps luciferase complementation, luminescence, 4 h; AID 602281; 360,000 compounds, 0.78% hits; Q00G26+Q8WTS1;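 active = inhibition above the mean inhibition across every tested compound plus 3 SD, cut at about 22% in these data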
Target sequence (Q00G26 whole entry, looked up): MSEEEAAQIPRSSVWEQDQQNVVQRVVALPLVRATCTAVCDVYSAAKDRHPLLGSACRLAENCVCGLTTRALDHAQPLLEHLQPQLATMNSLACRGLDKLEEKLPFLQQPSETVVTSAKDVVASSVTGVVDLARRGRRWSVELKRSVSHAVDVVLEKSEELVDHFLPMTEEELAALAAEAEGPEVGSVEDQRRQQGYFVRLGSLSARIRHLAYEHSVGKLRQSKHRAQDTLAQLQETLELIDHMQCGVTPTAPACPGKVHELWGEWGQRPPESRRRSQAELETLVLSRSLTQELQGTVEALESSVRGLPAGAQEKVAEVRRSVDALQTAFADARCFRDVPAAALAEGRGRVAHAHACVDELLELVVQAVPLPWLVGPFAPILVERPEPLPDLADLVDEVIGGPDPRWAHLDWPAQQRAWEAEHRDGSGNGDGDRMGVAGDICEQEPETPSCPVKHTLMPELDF
Target sequence (Q8WTS1 whole entry, looked up): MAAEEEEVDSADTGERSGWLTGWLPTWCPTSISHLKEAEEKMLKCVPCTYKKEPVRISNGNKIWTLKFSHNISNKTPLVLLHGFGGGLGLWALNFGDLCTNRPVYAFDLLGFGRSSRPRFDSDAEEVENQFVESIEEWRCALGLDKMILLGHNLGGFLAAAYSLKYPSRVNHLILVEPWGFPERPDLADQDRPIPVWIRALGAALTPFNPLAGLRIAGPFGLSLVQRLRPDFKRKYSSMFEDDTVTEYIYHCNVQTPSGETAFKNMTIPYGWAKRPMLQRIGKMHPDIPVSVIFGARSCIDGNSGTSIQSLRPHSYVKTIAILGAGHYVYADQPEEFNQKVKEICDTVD
Granule exo inh: blocks lytic granule exocytosis | TALL-104 LAMP-1 surface exposure, flow cytometry; cells stimulated with thapsigargin and PMA | 360,000 compounds, 0.66% hits | inhibition, % at 10 µM;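 active = inhibition above about 55%, limit read from the data; inconclusive = no clear call, values can overlap the other calls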
NOD2-RIPK2 inh: inhibitors of human NOD2-RIPK2 interaction | CHO BLA complementation NOD2-RIPK2, CCF4 ratio | 360,000 compounds, 0.38% hits | AID 624267 | inhibition, % at 4.98 µM | O43353; in the data active = inhibition above about 21%
TLR9-MyD88 inh: TLR9-MyD88 interaction inhibition; Q9NR96+Q99836; inhibition, % at 4.98 µM; AID 504734; 340,000 compounds, 0.21% hits; CHO BLA complementation TLR9-MyD88, CCF4 FRET ratio;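 active = inhibition above the mean over all tested compounds plus 3 SD, cut at about 21% in these data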
PRMT1 FP inh: inhibitors of human PRMT1; AID 652257; Q99873; inhibition, % at 2.79 µM; recombinant PRMT1, activity-based probe fluorescence polarization; 370,000 compounds, 1.3% hits;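 active = inhibition above about 21% made by adding two undisclosed values, limit read from the data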
TLR4 MyD88 comp: TLR4-MyD88 interaction inhibition in cells; 200,000 compounds, 0.18% hits; inhibition, % at 8.4 µM; AID 861; HeLa CL3-4 TLR4/MyD88 BLA complementation, FRET ratio; O00206+Q99836; in the data active = inhibition above about 25%
Granule exo CP1: blocks lytic granule exocytosis. TALL-104 cells, LAMP-1 externalization, flow cytometry; stimulated with PMA plus thapsigargin. inhibition, % at 10 µM. 1,500 compounds, 11% hits. shares compounds with Granule exo inh; in the data active = inhibition above about 60%
Of the large screens only hits and unclear results are named; the others gave an inactive call (follow-up assays come after a bar, where shown). Rows were chosen to be rich in hits. Some 2.6% of all compounds tested hit in one or more screens of this group.

Cc1onc(-c2ccccc2)c1C(=O)Nc1sc2c(c1C(N)=O)CCC2	none
CCCCN(C)C(=O)C1CCN(S(=O)(=O)c2ccc3[nH]c(=O)oc3c2)CC1	none (no result: ABHD5 PLIN5 PPI, Granule exo inh, NOD2-RIPK2 inh, TLR9-MyD88 inh, TLR4 MyD88 comp)
CN(C)CCCNC(=S)NCC(c1ccc(Cl)cc1Cl)c1c[nH]c2ccccc12 (stereo not given)	Granule exo inh 92 (no result: TLR4 MyD88 comp) | Granule exo CP1 77
CN(C)C(=O)c1c2c(nc3ccccc13)CCCC2	Granule exo inh 107 | Granule exo CP1 inactive
CN(C)CCCNC(=O)C[C@H]1C[C@H](C(=O)N2CCCCC2)[C@@]2(C)c3[nH]c4cc(-c5ccco5)ccc4c3CCN2C1=O	none (no result: TLR4 MyD88 comp)
Cc1ccc(C(=O)Nc2cccc(C(F)(F)F)c2)cc1NC(=O)c1[nH]cnc1C(N)=O	none (no result: TLR4 MyD88 comp)
COC(=O)c1cc2c(c3c4cc(C)ccc4n(S(=O)(=O)c4ccccc4)c13)C(=O)N(Cc1ccc(C(F)(F)F)cc1)C2	none (no result: ABHD5 PLIN5 PPI, Granule exo inh, NOD2-RIPK2 inh, TLR9-MyD88 inh, TLR4 MyD88 comp)
CCc1ccc(C2CC(=O)N3CN(c4ccccc4)CSC3=C2C#N)cc1 (stereo not given)	none
CCN(CC)CCN(C(=O)c1cc2ccccc2cc1OC)c1nc2ccc(OC)cc2s1	Granule exo inh 65 (no result: TLR4 MyD88 comp) | Granule exo CP1 inactive
O=C(NN=C1CCCC1)c1ccccc1OCCOc1ccccc1	none
COc1ccc(Cl)cc1C(=O)Nc1ccccc1N1CCCCC1	Granule exo inh 57 (no result: TLR4 MyD88 comp) | Granule exo CP1 inactive
Fc1ccc(CNC2CCN(Cc3ccccc3)CC2)cc1	Granule exo inh 62 (no result: TLR4 MyD88 comp) | Granule exo CP1 inactive
CCc1noc(C)c1C(=O)Nc1ccc(F)c(F)c1F	none (no result: TLR4 MyD88 comp)
C#Cc1ccc([C@H]2C=C(C(=O)OCC=C)O[C@@H](OCC)[C@@H]2CCCO)cc1	Granule exo inh 78 | Granule exo CP1 inactive
Cc1ccc(-c2nn(-c3ccccc3)cc2CNCc2ccccc2)cc1	Granule exo inh 70 (no result: TLR9-MyD88 inh) | Granule exo CP1 92
CC(C)c1ccc[n+](-c2nc([O-])sc2C=O)c1	none (no result: TLR9-MyD88 inh, TLR4 MyD88 comp)
S=C(NCc1ccc(Cl)cc1)NC1CCN(Cc2ccccc2)CC1	none
O=C(Nc1ccccc1C(=O)NCC1CC1)c1cccs1	none (no result: ABHD5 PLIN5 PPI, Granule exo inh, NOD2-RIPK2 inh, TLR9-MyD88 inh, TLR4 MyD88 comp)
Cc1ccccc1C(=O)N(C)[C@H]1C[C@H]2c3[nH]c4c(-c5ccc6c(c5)OCO6)cccc4c3CCN2C(=O)[C@H]1[C@H](C)O	none (no result: ABHD5 PLIN5 PPI, Granule exo inh, NOD2-RIPK2 inh, TLR9-MyD88 inh, TLR4 MyD88 comp)
COc1ccc(OC)c(-c2csc(NC(=O)Cc3ccccc3)n2)c1	Granule exo inh 59 (no result: TLR4 MyD88 comp) | Granule exo CP1 inactive
COc1cc(CN(C)CC2CCCN(CCc3cccc(C(F)(F)F)c3)C2)ccc1O (stereo not given)	Granule exo inh 56 (no result: TLR4 MyD88 comp) | Granule exo CP1 inactive
COc1ccc(Br)cc1C(=O)N/N=C/c1ccc([N+](=O)[O-])cc1	none
Cc1ccc(N(C)S(=O)(=O)c2cc(-c3cnc(C4CC4)o3)ccc2C)cc1	Granule exo inh 97 (no result: TLR4 MyD88 comp) | Granule exo CP1 inactive
Clc1ccc(CNC2CCN(Cc3ccccc3)CC2)cc1	Granule exo inh 67 (no result: TLR4 MyD88 comp) | Granule exo CP1 inactive
COc1ccccc1CNC(=O)C[C@H]1CC[C@H]2[C@@H](COc3ccc(NC(=O)Nc4ccccc4)cc3C(=O)N2C)O1	none (no result: ABHD5 PLIN5 PPI, Granule exo inh, NOD2-RIPK2 inh, TLR9-MyD88 inh, TLR4 MyD88 comp)
CCOC(=O)c1ccccc1NC(=O)CSc1ccc(-c2ccccn2)nn1	Granule exo inh 106 (no result: TLR4 MyD88 comp) | Granule exo CP1 inactive
COc1ccc(OC)c(-c2csc(NC(=O)Cc3ccc(OC)c(OC)c3)n2)c1	Granule exo inh 64 (no result: TLR4 MyD88 comp) | Granule exo CP1 inactive
CCc1ccc(N2CC(C(=O)NCc3ccc4c(c3)OCO4)CC2=O)cc1 (stereo not given)	none
O=C(COC(=O)c1cc(S(=O)(=O)N2CCOCC2)ccc1F)Nc1ccc(Cl)cn1	none (no result: TLR4 MyD88 comp)
OC(CNCCC1C=Nc2ccccc21)Cn1c2ccc(Cl)cc2c2cc(Cl)ccc21 (stereo not given)	Granule exo inh 71 | Granule exo CP1 inactive
CCOc1ccc2[nH]c3c(N4CCc5ccccc5C4)ncnc3c2c1	Granule exo inh 97 (no result: TLR9-MyD88 inh, TLR4 MyD88 comp) | Granule exo CP1 98
COC(=O)Nc1ccc(S(=O)(=O)NC2CCS(=O)(=O)C2)cc1 (stereo not given)	Granule exo inh 64 (no result: TLR4 MyD88 comp) | Granule exo CP1 inactive
Cc1ccc(-n2cc(CNCCCn3ccnc3C)c(-c3ccc(F)cc3)n2)cc1	Granule exo inh 57 | Granule exo CP1 inactive
